Results on ten compounds are retold here after PubChem BioAssay.

The nature of assay [1]: inhibitors of TNFa-induced NFkB p65 translocation, primary screen, imaging, HUVEC, MLSMR starter and 10KST1 sets (AID 438).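 Further: compound added about 3h40 before a 20 min TNFalpha stimulation.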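 On inhibition: signal is the nuclear over cytoplasmic p65 intensity ratio per well.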 Particulars: HUVEC TNFa-induced p65 nuclear translocation; cell count: measured here: nuclei count (cytotoxicity indicator), at 2.08 µM; inhibition: at 2 µM, stronger effect = higher value, 0% TNFa-plus-vehicle, 100% no-TNFa wells.
Assay [2] can be described thus: reduction of polyQ htt aggregates in cells – imaging, exon1htt(103Q)mCFP cells, high-content imaging, primary screen (AID 483;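 active means visual image review flags a hit and inhibition of aggregation exceeds 20%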;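 further: compound exposure lasted 3 days before fixation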;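 on nuclei count: percent of the per-plate median nuclei count of sample wells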). Particulars: exon1htt(103Q)mCFP cell line, aggregate imaging, at 2 µM; inhibition of aggregation: stronger effect = higher value; nuclei count: measured here: cell count, toxicity.
The nature of assay [3]: endothelial E-selectin expression blockers – imaging, HUVEC, immunofluorescence, MLSMR starter and 10KST1 sets, primary screen (AID 487;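 active means visually confirmed hit in the image check and inhibition above 20%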;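 on inhibition: signal is fraction of cell area covered by stained E-selectin grains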;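 on nuclei count: 100% = median nuclei count of all wells on the same plate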). Particulars: HUVEC TNFalpha-induced E-selectin immunofluorescence imaging, at 2 µM; inhibition: stronger effect = higher value; nuclei count: measured here: cell number, toxicity.
Assay [4] in a line: Primary imaging screen for DUSP6 inhibitors that restore phospho-Erk in transfected HeLa cells, chemical complementation (AID 609;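 active means compounds giving at least 50% inhibition in the cell-based MKP-3 phosphatase rescue imaging test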;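 on inhibition: phospho-Erk level distribution per well compared with pooled transfected vehicle control wells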). Particulars: HeLa MKP-3 transfected, phospho-Erk imaging KS statistic, at 10 µM, cells stimulated with TPA for 15 min.
Assay [5] concerns the target Dual specificity protein phosphatase 6 (Homo sapiens) (UniProt Q16828). Described as above. Particulars: HeLa MKP-3 transfected, phospho-Erk imaging KS statistic; at 10 µM; stronger effect = higher value; cells stimulated with TPA for 15 min.
Assay [6] has as its target Voltage-gated potassium channel subunit beta-2 (Rattus norvegicus) (UniProt P62483). The assay is described as follows: inhibitors of rat Kvbeta2 reductase activity – biochemical, NADPH fluorescence, primary screen (AID 622;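 active means fluorescence slope higher than the sample average by over 3 SD, cut at about -0.22 in these data, passing the limit was not always enough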;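 further: slope of raw intensity against log time taken from 70 to 1610 s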). Particulars: recombinant KvBeta, 4-cyanobenzaldehyde reduction, at 10 µM, stronger effect = higher value.
For assay [7] the target is unchanged. Put plainly: enhancers of rat Kvbeta2 NADPH turnover – biochemical, NADPH fluorescence, primary screen (AID 623;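 active means NADPH fluorescence slope more negative than the mean of all samples by about 3 SD, 99.7% confidence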;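 further: fluorescence intensity change per second fitted from 20 to 320 s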). Particulars: Recombinant KvBeta, NADPH fluorescence decrease slope, 10 min; at 10 µM; stronger effect = lower value.
The target of assay [8] is Muscarinic acetylcholine receptor M4 (Homo sapiens) (UniProt P08173). The assay is described as follows: M4-linked GIRK flux change, two-sided – cell-based, HEK293 M4/GIRK, thallium flux, BTC-AM, M4 allosteric agonist project, primary screen (AID 625;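 active means fluorescence slope after compound addition differing from the mean of all tested samples at 99.7% confidence, mostly higher but some lower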;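 further: thallium influx through GIRK channels coupled to M4 in HEK293 cells with BTC-AM dye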). Particulars: at 10 µM, actives lie on both sides.
Chain of Muscarinic acetylcholine receptor M4 (Homo sapiens) (P08173 whole entry, looked up): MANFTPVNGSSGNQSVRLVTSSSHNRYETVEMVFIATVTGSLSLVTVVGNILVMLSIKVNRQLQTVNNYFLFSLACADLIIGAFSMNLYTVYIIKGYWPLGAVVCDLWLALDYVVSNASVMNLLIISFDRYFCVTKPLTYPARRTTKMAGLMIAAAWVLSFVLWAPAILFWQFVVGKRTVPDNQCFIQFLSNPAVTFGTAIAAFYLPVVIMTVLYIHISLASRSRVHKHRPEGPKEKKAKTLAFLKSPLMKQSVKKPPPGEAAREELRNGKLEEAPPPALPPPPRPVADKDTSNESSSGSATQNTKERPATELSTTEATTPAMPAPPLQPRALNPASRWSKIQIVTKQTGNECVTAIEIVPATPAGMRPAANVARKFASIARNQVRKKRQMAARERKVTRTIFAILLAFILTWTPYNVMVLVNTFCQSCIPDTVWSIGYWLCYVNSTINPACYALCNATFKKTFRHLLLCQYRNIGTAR
Assay [9] is described as follows: inhibitors of larval lipid processing in zebrafish, primary screen, whole organism, PED6 fluorescence, gall bladder and intestine (AID 686;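 active means a full or partial loss of lipid-probe fluorescence in the fish gall bladder, intestine or both, judged by eye; inactive means no fluorescence loss, or compound toxic to the fish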;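 further: larvae 5 to 7 days old with five fish per well; signal comes from phospholipase A2 cleavage of quenched PED6 carried via bile; overnight exposure to compound and PED6 before scoring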). Particulars: Zebrafish larvae PED6 lipid processing, fluorescence scoring; screened at 20 µM (by protocol).
Assay [10] is described as follows: loss of swimming-algae plug formation – whole organism, Chlamydomonas reinhardtii, WT vs cilia-less mutant, absorbance, 96-well, primary screen (AID 463189;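 active means inhibition at or above 50% relative to wild type and mutant plate controls; inactive means inhibition below 50%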;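 further: 0% = wild type cc124 cells in DMSO and 100% = ciliumless bld1 mutant cells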). Particulars: Chlamydomonas reinhardtii gravitaxis, OD600 absorbance, 2 days; at 10 µM; stronger effect = higher value.
Assay [11] in a line: blockers of RIG-like receptor reporter activation – cell-based, Sendai virus stimulus, luciferase, 10K MLSCN set, TLR/RLR signaling modifier project, primary screen (AID 602276;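 active means inhibition at or above 50% at 10 µM; inactive means inhibition below 50%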;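 further: firefly luciferase from ISG56 promoter only with Renilla not read in this screen; 0% = Sendai virus plus DMSO and 100% = medium plus DMSO without virus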). Particulars: HEK293 RL24 IRF3 luciferase reporter, at 10 µM, stronger effect = higher value. (In general: A reporter such as luciferase makes a cellular process visible.)
Assay [12] in a line: TLR3 IRF3 reporter activation blockers – cell-based, poly I:C stimulus, luciferase, 10K MLSCN set, primary screen (AID 602277;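 active means inhibition of the reporter signal at or above 50%; inactive means inhibition below 50%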). Particulars: HEK293-TLR3 RL24 IRF3 luciferase reporter, at 10 µM, stronger effect = higher value.
[13] abbreviates: measured here: cell density z-score.
Setting [14] is: measured here: nuclear c-Myc green intensity z-score.
Setting [15] is: measured here: nuclear pErk red intensity z-score, stronger effect = higher value.

Active and inactive are the calls of the source.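 How the source made its calls, unless noted: active means inhibition above 20% together with a positive visual image hit; inconclusive means visual image hit but inhibition not above 20%; inactive means no visual image hit.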

Chain of Voltage-gated potassium channel subunit beta-2 (Rattus norvegicus) (P62483 whole entry, looked up): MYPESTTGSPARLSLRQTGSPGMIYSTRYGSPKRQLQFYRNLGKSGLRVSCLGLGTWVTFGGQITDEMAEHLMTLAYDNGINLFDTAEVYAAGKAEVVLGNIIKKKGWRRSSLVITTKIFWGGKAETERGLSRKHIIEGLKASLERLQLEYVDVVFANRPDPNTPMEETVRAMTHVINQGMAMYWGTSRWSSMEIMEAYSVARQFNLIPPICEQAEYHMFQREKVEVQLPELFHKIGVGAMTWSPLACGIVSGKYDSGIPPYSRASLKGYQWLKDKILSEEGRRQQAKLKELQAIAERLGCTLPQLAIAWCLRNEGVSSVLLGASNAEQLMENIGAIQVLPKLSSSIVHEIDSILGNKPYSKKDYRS
Chain of Dual specificity protein phosphatase 6 (Homo sapiens) (Q16828 whole entry, looked up): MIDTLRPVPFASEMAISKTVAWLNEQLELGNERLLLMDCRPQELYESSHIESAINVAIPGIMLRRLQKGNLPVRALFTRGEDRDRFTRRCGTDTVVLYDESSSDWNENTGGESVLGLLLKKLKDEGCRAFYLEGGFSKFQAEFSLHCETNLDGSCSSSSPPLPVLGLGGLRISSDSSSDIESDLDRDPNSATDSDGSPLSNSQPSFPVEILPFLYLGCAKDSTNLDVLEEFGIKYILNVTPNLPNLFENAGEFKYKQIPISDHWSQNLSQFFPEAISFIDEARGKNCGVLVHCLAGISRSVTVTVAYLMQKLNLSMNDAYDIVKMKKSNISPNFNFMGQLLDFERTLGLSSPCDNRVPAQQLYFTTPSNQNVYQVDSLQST

In the case of `COC(=O)c1cc(=O)n2c(-c3ccc(OC)cc3)csc2n1`, in assay [1], the cell count is 468. In addition, the inhibition (as a rule, the relative decrease from the control value, in per cent) in assay [1] was -6.9% (inactive); in assay [3], -46.8% (inactive); in assay [5], 1.98% (inactive); in assay [10] it was -2.61% (inactive); in assay [11], 18.2% (inactive); in [12], 19.9% (inactive). The inhibition of aggregation in assay [2] is 8.7% (inactive). Further, the values for the nuclei count in assay [2] and in assay [3] were 104% and 133%, respectively. Also, the z-score in assay [4] (setting [13]) is -0.555; in [4] (setting [14]), 0.15; in assay [4] (setting [15]) it was -1.12. Also, the fluorescence slope in [6] was -0.383 (inactive); in assay [8] it was 0.00743 (inactive). The NADPH fluorescence slope in assay [7] is -3.1e-05 (inactive). For the same compound, the compound was called inactive in [9].
In the case of `COC(=O)C(NC(C)=O)(Nc1ccccn1)C(F)(F)F` (stereo not given), the cell count in [1] was determined as 499. Further, the inhibition was -0.5% (inactive) in [1]; -61.1% (inactive) in assay [3]; 41.5% (inactive) in [5]; -7.72% (inactive) in [10]; 12.5% (inactive) in assay [11]; 20.1% (inactive) in assay [12]. In assay [2], the inhibition of aggregation was 12.2% (inactive). For the same compound, the nuclei count was 111% in [2] and 121% in [3]. The results for the z-score in [4] (setting [13]), in assay [4] (setting [14]) and in [4] (setting [15]) were 2.44, -0.933 and -0.0238, respectively. Besides, the fluorescence slope in [6] is -0.44 (inactive); in assay [8], 0.00527 (inactive). Besides, the NADPH fluorescence slope in assay [7] was -0.000125 (inactive). In addition, the call in assay [9] was inactive.
Consider `c1ccc(CN2CCN(c3ncnc4c3[nH]c3ccccc34)CC2)cc1`, for which the cell count in assay [1] is 599. The inhibition is -13.1% (inactive) in assay [1]; -47.4% (inactive) in [3]; 13.4% (inactive) in assay [5]; 21.2% (inactive) in [10]; 1.57% (inactive) in assay [11]; -46.7% (inactive) in [12]. In addition, the inhibition of aggregation in assay [2] is 10.3% (inactive). The nuclei count was 94.4% in assay [2] and 137% in assay [3]. In addition, the z-score in assay [4] (setting [13]) is 0.378; in [4] (setting [14]), -1.18; in [4] (setting [15]) it was -0.208. Further, the fluorescence slope in [6] was -0.381 (inactive); in assay [8] it was 0.00594 (inactive). Further, in assay [7], the NADPH fluorescence slope was -2.8e-05 (inactive). Moreover, in [9], the outcome was “active; weak signal in intestine only”.
Turning to `COc1ccccc1Nc1ncnc2c1cnn2-c1cccc(C)c1`, the cell count in assay [1] worked out at 398. For the same compound, the inhibition in assay [1] is -11% (inactive); in [3] it was -38.9% (inactive); in assay [5], -2.59% (inactive); in assay [10], 4.11% (inactive); in [11], -27.1% (inactive); in assay [12], -52.1% (inactive). Further, the inhibition of aggregation in [2] was 23.4% (inactive). Moreover, the nuclei count in [2] is 92.4%; in assay [3], 133%. The z-score in [4] (setting [13]) is -0.0649; in assay [4] (setting [14]), -0.454; in [4] (setting [15]), 0.131. Further, the values for the fluorescence slope in assay [6] and in assay [8] were -0.356 (inactive) and 0.00739 (inactive), respectively. In assay [7], the NADPH fluorescence slope was -3.8e-05 (inactive). Moreover, in [9], the result was inactive.
As to `COC(=O)CNC(=O)c1c(C)cc(=O)oc1C`, the cell count in [1] amounted to 481. For the same compound, the inhibition in assay [1] is 1.6% (inactive); in [3] it was -34.9% (inactive); in assay [5] it was 19.4% (inactive); in assay [10], 28.5% (inactive); in assay [11] it was 5.18% (inactive); in assay [12], 12% (inactive). For the same compound, the inhibition of aggregation in assay [2] was 1.6% (inactive). Also, the results for the nuclei count in [2] and in assay [3] were 110% and 115%, respectively. Besides, the z-score is 0.439 in assay [4] (setting [13]), -0.128 in assay [4] (setting [14]) and -1.37 in assay [4] (setting [15]). Moreover, the fluorescence slope in assay [6] was -0.336 (inactive); in assay [8], 0.00527 (inactive). Besides, the NADPH fluorescence slope in assay [7] is -2.8e-05 (inactive). Also, the outcome in [9] was inactive.
Consider `Cn1c(=O)[nH]c(=O)c2c1nc(N(CCO)Cc1ccccc1)n2Cc1ccccc1Cl`, for which the cell count in [1] was found to be 650. Moreover, the inhibition in assay [1] was 4.6% (inactive); in assay [3] it was -37.5% (inactive); in [5], 1.63% (inactive); in assay [10] it was 31.2% (inactive); in assay [11], 16.5% (inactive); in [12] it was 28.7% (inactive). Besides, the inhibition of aggregation in assay [2] is -19.3% (inactive). Also, the nuclei count in assay [2] is 139%; in assay [3] it was 109%. For the same compound, the z-score in assay [4] (setting [13]) is 1.19; in assay [4] (setting [14]) it was -1.16; in [4] (setting [15]), -0.515. For the same compound, the fluorescence slope was -0.438 (inactive) in assay [6] and 0.00652 (inactive) in assay [8]. In addition, in assay [7], the NADPH fluorescence slope is -6.1e-05 (inactive). The outcome in assay [9] was inactive.
Take `Cn1c(SCC(=O)N2CCOCC2)nnc1-c1cccc(NC(=O)c2ccccc2F)c1`: the cell count in assay [1] came to 576. The inhibition in assay [1] was -2.8% (inactive); in assay [3] it was 17.5% (inactive); in assay [5] it was 1.63% (inactive); in [10] it was 20.3% (inactive); in assay [11] it was 13.9% (inactive); in assay [12], 22.5% (inactive). Besides, the inhibition of aggregation in assay [2] was -17.6% (inactive). The nuclei count is 115% in assay [2] and 107% in assay [3]. In addition, the z-score is -2.39 in assay [4] (setting [13]), 0.78 in assay [4] (setting [14]) and -0.11 in assay [4] (setting [15]). Further, the fluorescence slope in assay [6] is -0.578 (inactive); in assay [8] it was 0.00616 (inactive). The NADPH fluorescence slope in assay [7] was -5.9e-05 (inactive). In addition, the result in [9] was inactive.
In the case of `Nc1nnnn1/N=C/c1ccccn1`, in assay [1], the cell count is 568. In addition, the inhibition in assay [1] is -2.8% (inactive); in [3] it was -155% (inactive); in assay [5], 34.3% (inactive); in assay [10] it was 26.1% (inactive); in assay [11], -14.9% (inactive); in assay [12], -32% (inactive). For the same compound, the inhibition of aggregation in [2] was -8.1% (inactive). Moreover, the nuclei count in [2] stood at 98.2%; in assay [3], 142%. Besides, the z-score was 1.54 in assay [4] (setting [13]), -1.1 in assay [4] (setting [14]) and -0.159 in assay [4] (setting [15]). Also, the fluorescence slope was -0.513 (inactive) in assay [6] and 0.00549 (inactive) in assay [8]. Further, the NADPH fluorescence slope in assay [7] was -6e-05 (inactive). In assay [9], the outcome was inactive.
For `COc1ccc2c(c1)[nH]c1c(=O)n(CCN(C)C)cnc12`, the cell count in [1] turned out to be 660. Besides, the inhibition in assay [1] is -3.5% (inactive); in [3] it was 23.1% (inactive); in assay [5], 9.61% (inactive); in assay [10], 2.29% (inactive); in assay [11], 17% (inactive); in [12], 24.4% (inactive). In [2], the inhibition of aggregation was -8.1% (inactive). Also, the nuclei count is 102% in [2] and 135% in assay [3]. Also, the z-score in assay [4] (setting [13]) is -1.37; in [4] (setting [14]), 2.24; in assay [4] (setting [15]) it was -0.536. Also, the fluorescence slope in assay [6] is -0.449 (inactive); in [8] it was 0.00667 (inactive). For the same compound, in [7], the NADPH fluorescence slope is -3.5e-05 (inactive). Besides, the compound was called inactive in assay [9].
On to `CCOC(=O)CC(C#N)c1cn(C)c2ccccc12` (stereo not given), for which, in [1], the cell count was determined as 657. Moreover, the inhibition was -0.6% (inactive) in assay [1]; 8.5% (inactive) in assay [3]; -7.28% (inactive) in assay [5]; 13.1% (inactive) in [10]; 21.5% (inactive) in assay [11]; 28.2% (inactive) in assay [12]. Also, the inhibition of aggregation in assay [2] is 2.2% (inactive). Further, the values for the nuclei count in assay [2] and in assay [3] were 104% and 135%, respectively. Besides, the figures for the z-score in assay [4] (setting [13]), in assay [4] (setting [14]) and in assay [4] (setting [15]) were -1.04, 0.465 and 0.369, respectively. Moreover, the results for the fluorescence slope in assay [6] and in [8] were -0.46 (inactive) and 0.00661 (inactive), respectively. Moreover, in [7], the NADPH fluorescence slope is -3.8e-05 (inactive). Further, in [9], the compound was classed as inactive.
